Screening data as filed in PubChem BioAssay.
Only some compounds are listed: those with a hit (about 1.8% of all), similar ones and a draw of the others.
Bfl-1 A1 inh – inhibitors of the anti-apoptotic protein A1, read as caspase activation; MEF A1-2A-BIM cells, Caspase-Glo 3/7 luminescence, 3 h; percent of clofoctol response, vehicle zero; AID 2462; caspase activation, % (no concentration beside the values); 330,000 tested, 0.066% active;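 active = over half of replicate activation scores above 10%, or exactly half above 10 with the replicate mean above 10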
Mot1-301 SUMO – inhibitors of SUMOylation pathway: yeast Mot1-301 growth rescue | AID 2716 | growth rescue, % at 18.8 µM | 320,000 tested, 1% active | S. cerevisiae Mot1-301 growth rescue, ATP luminescence, 38.5C; percent above DMSO median, 100 means doubled;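 active = every valid replicate shows activation above 250% relative to neutral control wells; inactive = the rest, any valid replicate at or below 250%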;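 also: OY570 slx delta 5 strain wells were the positive control but not used for scaling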
aDG glyco up – increases alpha dystroglycan glycosylation; AID 624168; activation, % at 10 µM; 360,000 tested, 0.22% active; Pro5-aDG cells, alpha-DG glycosylation AlphaScreen (IIH6); 0% Pro5, 100% B10-LARGE cell signal;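 active = activation of at least 8% versus controls, or a plate z-score of at least 8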;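 also: Pro5 are CHO cells carrying HIG-tagged alpha-DG that lacks glycosylation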
ARNT-TACC3 inh – disruptors of human ARNT/TACC3 interaction | inhibition, % at 9.99 µM | 390,000 tested, 0.66% active | Q9Y6A5 | AlphaScreen His-ARNT PAS-B/GST-TACC3 binding, luminescence; TACC3 fragment carries E629A point mutation | AID 623870;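 active = mean inhibition of replicates at least 50% and at least half of replicates each reaching 50%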;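 also: 0% = complete ARNT plus TACC3 wells and 100% = ARNT alone without TACC3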
AI-2 QS modul – modulates the Vibrio harveyi AI-2 quorum sensing system; Vibrio harveyi JMH597 AI-2 luminescence/OD600 ratio, 9 h; active compounds read low; strain lacks LuxN and CqsS sensors; 0 = neutral-control median; activity change, % at 7.5 µM; 300,000 tested, 0.4% active; in the data active = activity change below about -75%, passing the limit was not always enough;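 also: luminescence divided by OD600 gain over 9 h not by final OD600 alone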
* hit, by the source's call.

Screening Cc1ccccc1C(=O)N1CCC(C(=O)N(CC(C)C)c2c(N)n(Cc3ccccc3)c(=O)[nH]c2=O)CC1 returned Bfl-1 A1 inh 0, Mot1-301 SUMO 336*, aDG glyco up 0, ARNT-TACC3 inh -3 and AI-2 QS modul 32.
`O=C(COC(=O)Cc1ccc(Cl)cc1Cl)NCCC1=CCCCC1` gave Bfl-1 A1 inh 0, Mot1-301 SUMO 5, aDG glyco up 0, ARNT-TACC3 inh -1 and AI-2 QS modul 18.
For C[C@H](CO)N1C[C@H](C)[C@H](CN(C)CC2CC2)Oc2ccc(NC(=O)Nc3ccc(C(F)(F)F)cc3)cc2CC1=O the results were ARNT-TACC3 inh 15.
For CC(=O)c1sc2nc(-c3cccs3)ccc2c1N the results were Bfl-1 A1 inh 0, Mot1-301 SUMO 2, aDG glyco up 0, ARNT-TACC3 inh -14 and AI-2 QS modul 6.
`COC1=C(N)C(=O)c2nc(C)ccc2C1=O` gave aDG glyco up 7 and ARNT-TACC3 inh 30*.
Cc1ccc(/C(N)=N/OC(=O)CCc2ccccc2)cc1 was read as Bfl-1 A1 inh 1, Mot1-301 SUMO 42, aDG glyco up 0, ARNT-TACC3 inh -20 and AI-2 QS modul -77*.
Cc1nn(-c2ccccc2)c(C)c1/C=N/NC(=O)CSc1nc2ccccc2c(=O)n1-c1ccc(Br)cc1 was read as Bfl-1 A1 inh 7.1*, Mot1-301 SUMO 2, aDG glyco up 0, ARNT-TACC3 inh -3 and AI-2 QS modul 30.
O=C(Nc1ccc(Oc2cccc(C(F)(F)F)c2)nc1)c1cccs1 was read as Bfl-1 A1 inh 1, Mot1-301 SUMO 135, aDG glyco up 0, ARNT-TACC3 inh -5 and AI-2 QS modul 5.
COc1ccc(NC(=O)CCCN2C(=O)C(c3ccccc3)Oc3cccnc32)c(OC)c1 (stereo unspecified) was read as Bfl-1 A1 inh 0, Mot1-301 SUMO 339*, aDG glyco up 0, ARNT-TACC3 inh -2 and AI-2 QS modul 12.
For Cc1c(F)cccc1NS(=O)(=O)c1ccc(N2CCCC2=O)cc1 the results were aDG glyco up 0 and ARNT-TACC3 inh 6.
`Cc1ccc(C)c(OCCCCN2CCCCC2)c1` gave Bfl-1 A1 inh -9, Mot1-301 SUMO 3, aDG glyco up 0, ARNT-TACC3 inh -9 and AI-2 QS modul 21.
Screening O=C1c2ccccc2-c2c1cccc2C(=O)N1CCCCCC1 returned Bfl-1 A1 inh 1, Mot1-301 SUMO 529, aDG glyco up 0, ARNT-TACC3 inh 18 and AI-2 QS modul 8.
For O=S1(=O)N=C(N(CCO)/N=C/c2ccncc2)c2ccccc21 the results were Bfl-1 A1 inh 0, Mot1-301 SUMO 10, aDG glyco up 0, ARNT-TACC3 inh 72* and AI-2 QS modul 17.
`CN(C)C1CCN(Cc2cc(COCc3ccccc3)c3cccnc3c2O)C1` (stereo unspecified) gave Bfl-1 A1 inh 1, Mot1-301 SUMO -34, aDG glyco up 1 and ARNT-TACC3 inh 75*.
For O=C(CNC(=O)c1cccnc1)N/N=C/c1ccc(O)cc1O the results were Bfl-1 A1 inh 1, Mot1-301 SUMO 3, aDG glyco up 0, ARNT-TACC3 inh 80* and AI-2 QS modul 14.
`O=C(O)Cc1cccc(=O)c(O)c1C(=O)O` gave aDG glyco up 0 and ARNT-TACC3 inh 93*.
For CCC(C)CCCCNC1=NCCS1 (stereo unspecified) the results were Bfl-1 A1 inh 0, Mot1-301 SUMO -11, aDG glyco up 1, ARNT-TACC3 inh -45 and AI-2 QS modul 0.
Cc1ccc(C2=C(O)C(=O)C(c3ccc(C)cc3)=C(O)C2=O)cc1 was read as aDG glyco up 0 and ARNT-TACC3 inh 5.
Screening O=c1cc2c(=O)oc3cc(O)c(O)oc3c2c(O)c1O returned aDG glyco up 0, ARNT-TACC3 inh 13* and AI-2 QS modul 22.
Screening O=C(CN1CCN(C(c2ccccc2)c2ccccc2)CC1)NCc1ccccc1 returned Bfl-1 A1 inh 1, Mot1-301 SUMO 7, aDG glyco up 0, ARNT-TACC3 inh -8 and AI-2 QS modul 9.
Screening CN(C)c1ccc(N=c2sc3ccccc3n2C)cc1 returned Bfl-1 A1 inh -1, Mot1-301 SUMO 129, aDG glyco up -1, ARNT-TACC3 inh 72* and AI-2 QS modul 13.
